Compounds without any hit were thinned out: in the full panel of roughly 83,000, 20% have a hit.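 For each line, cells grew in 96-well plates with the test compound present at a single concentration for 48 hours.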 Unmarked numbers belong to inactive results. Calls of active or inactive are those of the source. The calls were made as follows: active = growth percent below 10; inactive = the rest.
test system: OVCAR-5 ovarian; experiment: NCI-60 one-dose screen, 48 h (100 = growth as untreated, 0 = no growth, -100 = all killed); settings: 10 µM unless noted

Row | SMILES | growth
1 | COc1ccc(COC(C)=O)cc1 | 98.1%
2 | COC(=O)CCC1=C(CC(=O)OC)C(C)=N/C1=C\c1[nH]c(-c2ccc[nH]2)cc1OC | 65%
3 | O=C(/C(=N/O)S(=O)(=O)c1ccccc1)c1cccs1 | 118%
4 | COc1cc(OC)c2cc(C(=O)O)c(=O)oc2c1 | 106%
5 | CN(CCOc1ccc(CC2SC(=O)NC2=O)cc1)c1ccccn1 (stereo unspecified) | 95.2%
6 | CCC(C)CC(C)C(=O)c1c(O)ccn(O)c1=O (stereo unspecified) | 72.8%
7 | O=C(CSc1nc2c(n1Nc1ccccc1)-c1ccccc1SC2)Nc1nc(-c2ccc(Cl)cc2)cs1 | 93.6%
8 | Cc1[nH]n(C(N)=S)c(=O)c1N=Nc1ccc(F)c(Cl)c1 | 102%
9 | Clc1cccc(Cc2cn3cc(-c4ccccc4)nc3s2)c1 | 34.1%
10 | NC(=O)N/N=C/c1ccc(Br)o1 | 98.7%
11 | C[n+]1c2ccccc2c(NC2CCNCC2)c2[nH]c3ccccc3c21 | 36.3%
12 | [O-]/[N+](=C\C=C\c1ccccc1)c1ccccc1 | 107%
13 | CCCn1cnc2c1c(=O)n(CCCCC(C)=O)c(=O)n2C | 110%
14 | O=C1/C(=C/c2ccc3cccc(Cl)c3n2)SC(=S)N1CCc1ccc(O)cc1 | 106%
15 | CN=C(NC)N/N=C(C)\C=N\NC(=NC)NC | 116%
16 | CCN(CC)CCCNCCCNc1cc(OC)cc2cccnc12 | 94.5%
17 | COc1cc2c(cc1OCCCOc1ccc(-c3cc4ccccc4c4ccccc34)cc1)N=C[C@@H]1CCCN1C2=O | -69.5% (active)
18 | Nc1ccc(C2=NN(c3ccccc3)C(c3ccc(Cl)cc3)C2)cc1 (stereo unspecified) | 84.2%
19 | O=C1C[C@@H]2/C(=C(O)\C=C\c3ccccc3)C(=O)C=C[C@@H]2O1 | 51.5%

Row | SMILES | growth
20 | COc1ccc(-c2cc(C(=O)Nc3nc4cc(C)c(C)cc4s3)nc3cc(-c4ccccc4)nn23)cc1OC | 111%
21 | CCC(=O)Nc1ccccc1C#C/C=C\C#Cc1ccccc1C(F)(F)F | 53.8%
22 | Oc1ccccc1C=Nc1ccccc1N=Cc1ccccc1O.[Cu+2] | 103%
23 | CCOc1cccc(C2CC(=O)Nc3cc4c(cc32)OCO4)c1 (stereo unspecified) | 109%
24 | NC(N)=NN=c1c(=O)c2ccccc2c1=O | 98.9%
25 | O=[N+]([O-])c1ccc(Oc2cccc(C(F)(F)F)c2)c([N+](=O)[O-])c1 | 68.1%
26 | CCCCCCCCCCCCNc1ncnc2[nH]ncc12 | 90.6%
27 | Cc1ccc2c(c1)C(=O)/C(=C/c1ncc([N+](=O)[O-])n1C)O2 | 8.96% (active)
28 | O=C(/C=C/c1cccnc1)NCCCCC1CCCN(C(=O)c2ccccc2)C1 (stereo unspecified) | 96.1%
29 | O=C(/C=C/c1cccnc1)/C=C/c1cccnc1 | -21.7% (active)
30 | COc1ccc(-n2nnc(C(=O)O)c2-c2cc(OC)c(OC)c(OC)c2)cc1 | 103%
31 | COc1cc2c(cc1OCCCCCn1c(-c3ccc(OCc4ccccc4)cc3)nc3cc(N4CCOCC4)ccc31)N=C[C@@H]1CCCN1C2=O | 9.51% (active)
32 | O=C1C(=O)c2ccc(Br)cc2-c2cc(Br)ccc21 | 113%
33 | CCC(C)CC(C)C(=O)c1c(O)ccn(OC)c1=O (stereo unspecified) | 86.8%
34 | NNC(=O)NO | 110%
35 | COc1ccc(C2CC(c3cccc(Nc4ccnc5cc(Cl)ccc45)c3)=NN2C=O)cc1 (stereo unspecified) | 45.3%
36 | C=CC1=C(C(=O)O)N2C(=O)[C@@H](NC(=O)/C(=N\O)c3csc(N)n3)[C@H]2SC1 (stereo in doubt) | 95.7%
37 | CC(=O)Oc1ccc(C2OC(c3ccc4ccccc4c3OC(C)=O)=NN2C(C)=O)c(OC(C)=O)c1 (stereo unspecified) | 63.2%
38 | Cc1ccc(NC(=O)COC(=O)c2ccc(S(=O)(=O)N3CCCCCC3)cc2)cc1 | 84%

test system: OVCAR-4 ovarian; experiment: as above; settings: 10 µM unless noted

Row | SMILES | growth
39 | COc1ccc(COC(C)=O)cc1 | 120%
40 | COC(=O)CCC1=C(CC(=O)OC)C(C)=N/C1=C\c1[nH]c(-c2ccc[nH]2)cc1OC | 27.4%
41 | O=C(/C(=N/O)S(=O)(=O)c1ccccc1)c1cccs1 | 113%
42 | COc1cc(OC)c2cc(C(=O)O)c(=O)oc2c1 | 130%
43 | CN(CCOc1ccc(CC2SC(=O)NC2=O)cc1)c1ccccn1 (stereo unspecified) | 110%
44 | CCC(C)CC(C)C(=O)c1c(O)ccn(O)c1=O (stereo unspecified) | 30.3%
45 | O=C(CSc1nc2c(n1Nc1ccccc1)-c1ccccc1SC2)Nc1nc(-c2ccc(Cl)cc2)cs1 | 8.37% (active)
46 | Cc1[nH]n(C(N)=S)c(=O)c1N=Nc1ccc(F)c(Cl)c1 | 94.9%
47 | Clc1cccc(Cc2cn3cc(-c4ccccc4)nc3s2)c1 | 46.8%
48 | NC(=O)N/N=C/c1ccc(Br)o1 | 111%
49 | C[n+]1c2ccccc2c(NC2CCNCC2)c2[nH]c3ccccc3c21 | 4.1% (active)
50 | [O-]/[N+](=C\C=C\c1ccccc1)c1ccccc1 | 92.1%
51 | CCCn1cnc2c1c(=O)n(CCCCC(C)=O)c(=O)n2C | 97.1%
52 | O=C1/C(=C/c2ccc3cccc(Cl)c3n2)SC(=S)N1CCc1ccc(O)cc1 | 96.6%
53 | CN=C(NC)N/N=C(C)\C=N\NC(=NC)NC | 112%
54 | CCN(CC)CCCNCCCNc1cc(OC)cc2cccnc12 | -62.3% (active)
55 | COc1cc2c(cc1OCCCOc1ccc(-c3cc4ccccc4c4ccccc34)cc1)N=C[C@@H]1CCCN1C2=O | -77.1% (active)
56 | Nc1ccc(C2=NN(c3ccccc3)C(c3ccc(Cl)cc3)C2)cc1 (stereo unspecified) | 96.7%
57 | O=C1C[C@@H]2/C(=C(O)\C=C\c3ccccc3)C(=O)C=C[C@@H]2O1 | 37.5%

Row | SMILES | growth
58 | COc1ccc(-c2cc(C(=O)Nc3nc4cc(C)c(C)cc4s3)nc3cc(-c4ccccc4)nn23)cc1OC | 106%
59 | CCC(=O)Nc1ccccc1C#C/C=C\C#Cc1ccccc1C(F)(F)F | 85.8%
60 | Oc1ccccc1C=Nc1ccccc1N=Cc1ccccc1O.[Cu+2] | 35.5%
61 | CCOc1cccc(C2CC(=O)Nc3cc4c(cc32)OCO4)c1 (stereo unspecified) | 89.9%
62 | NC(N)=NN=c1c(=O)c2ccccc2c1=O | 103%
63 | O=[N+]([O-])c1ccc(Oc2cccc(C(F)(F)F)c2)c([N+](=O)[O-])c1 | 98.2%
64 | CCCCCCCCCCCCNc1ncnc2[nH]ncc12 | 77.8%
65 | Cc1ccc2c(c1)C(=O)/C(=C/c1ncc([N+](=O)[O-])n1C)O2 | 21.8%
66 | O=C(/C=C/c1cccnc1)NCCCCC1CCCN(C(=O)c2ccccc2)C1 (stereo unspecified) | 89.2%
67 | O=C(/C=C/c1cccnc1)/C=C/c1cccnc1 | 20.9%
68 | COc1ccc(-n2nnc(C(=O)O)c2-c2cc(OC)c(OC)c(OC)c2)cc1 | 109%
69 | COc1cc2c(cc1OCCCCCn1c(-c3ccc(OCc4ccccc4)cc3)nc3cc(N4CCOCC4)ccc31)N=C[C@@H]1CCCN1C2=O | 21.4%
70 | O=C1C(=O)c2ccc(Br)cc2-c2cc(Br)ccc21 | -99% (active)
71 | CCC(C)CC(C)C(=O)c1c(O)ccn(OC)c1=O (stereo unspecified) | 44.9%
72 | NNC(=O)NO | 101%
73 | COc1ccc(C2CC(c3cccc(Nc4ccnc5cc(Cl)ccc45)c3)=NN2C=O)cc1 (stereo unspecified) | 61.7%
74 | C=CC1=C(C(=O)O)N2C(=O)[C@@H](NC(=O)/C(=N\O)c3csc(N)n3)[C@H]2SC1 (stereo in doubt) | 108%
75 | CC(=O)Oc1ccc(C2OC(c3ccc4ccccc4c3OC(C)=O)=NN2C(C)=O)c(OC(C)=O)c1 (stereo unspecified) | 32.2%
76 | Cc1ccc(NC(=O)COC(=O)c2ccc(S(=O)(=O)N3CCCCCC3)cc2)cc1 | 105%

From PubChem BioAssay (NCI)
